In the library only some 21% were active in any assay of this set; here they are far more common.
Pf growth 96h = P. falciparum growth inhibition at 96 hours; P. falciparum luciferase reporter growth, 96 h; Potency, µM (highest dose often 28.7 µM), for the others: at the highest dose activity change, negative = inhibition, hits mostly inhibitors; 6.9% of 320,000 active; AID 504834; also: potency is read from the fitted curve at half-maximal effect; % is scaled to controls: 0 for no effect and ±100 for the full control effect
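Two-generation exposure (96 h) targets delayed-death phenotype. Reporter parasites carrying integrated firefly luciferase, in red cells at 2% hematocrit and 0.05% parasitemia final, kept at 37 C, 5% CO2; luminescence loss indicates inhibition.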
Shiga inhibitor = inhibitors of Shiga toxin in Vero cells. Vero cells, Shiga toxin protein synthesis inhibition reporter. inhibition, % at 38.7 µM. AID 2315. 9.2% of 290,000 active; in the data active = inhibition mostly above about 28%, no sharp cut-off; inactive = mostly below about 43%; also: 0% is about no effect
Pf growth 48h = P. falciparum growth inhibition at 48 hours (one generation); Potency, µM (highest dose often 28.7 µM), for the others: at the top dose activity change, negative = inhibition, actives largely listed as inhibitors; 5.9% of 310,000 active; P. falciparum luciferase growth in erythrocytes, 48 h; AID 504832; also: potency is read from the fitted curve at half-maximal effect; % is scaled to controls: 0 for no effect and ±100 for the full control effect
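Read-out is firefly luciferase luminescence from an integrated reporter in P. falciparum, so falling signal marks reduced parasite growth. Infected erythrocytes were at 2% hematocrit and 0.1% parasitemia (final) in Albumax-supplemented RPMI 1640.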
Cycloheximide cs = counter-screen hit for Shiga toxin inhibitors, cycloheximide; 12% of 300,000 active; max response, %; cell reporter, cycloheximide protein synthesis inhibition counterscreen; in the data active = max response mostly above about 13%, no sharp cut-off; inactive = mostly below about 14%; also: read at 38.3 µM for the half of the compounds with a filed dose; 0% is about no effect
NS1 inh = inhibitors of influenza NS1 protein function; Potency, µM (titrated, usually from 46.1 µM), for the others: at the highest dose activity, positive = more growth; 0.4% of 270,000 active; calls by dose curve; also: potency is read from the fitted curve at half-maximal effect; actives are rising curves; nearly all actives have a fitted effect of over 50% in size
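A cell-based growth assay was used: compounds that relieve NS1-induced slow growth of budding yeast raise OD600. Assay medium was yeast nitrogen base with ammonium sulphate and -URA supplement, pH 6.0, with 2% galactose.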
Starred values were filed as active, the others as inactive; i = inactive; ? = inconclusive; nt = no result given. Unless noted, calls follow the shape of the dose curve; as a rule, active = well fitted inhibition curve with a large enough effect; inconclusive = small, poorly fitted or top-dose-only effect, or another doubt; inactive = no such curve, though single readings can be large or run the other way.

SMILES	Pf growth 96h	Shiga inhibitor	Pf growth 48h	Cycloheximide cs	NS1 inh
Cc1ccc(NC(=O)CSc2nncn2N)cc1C	?	1	1%	3	-4%
O=C(Oc1cccc(/C=N/NC(=O)c2ccccn2)c1)c1ccc([N+](=O)[O-])cc1	-25%	-18	6%	-1	-18%
CC(C)CCNC(=O)C(=O)Nc1ccccc1	-14%	162*	i	45*	nt
CC1(C)CC(=O)C(N=Nc2cc(Cl)c(Cl)c(Cl)c2)=C(O)C1	24%	-10	nt	-3	-1%
O=C(OCCO)c1ccccc1O	nt	4	nt	4	nt
O=C(c1ccccc1)c1c(O)nc(-c2ccccc2)n(-c2ccccc2)c1=O	94%	78*	46%	54*	3%
Cc1cccn2c(=O)c(C(=O)NC3CCCCC3C)c(O)nc12 (centres undefined)	?	nt	13µM*	nt	nt
CCOc1ccc(NC(C(=O)Nc2cccc(C(C)=O)c2)c2ccccc2)cc1 (centres undefined)	?	-3	11%	0	9%
Cc1nc(C(=O)NC2CCOCC2)sc1C1(C)CC(c2ccccc2)=NO1 (centres undefined)	33%	22	40%	11*	-4%
CCC(C)n1cnc2c(c1=O)c1nc3ccccc3nc1n2Cc1ccc2c(c1)OCO2 (centres undefined)	?	12	3.7µM*	2	15%
Cc1ccccc1OCC(=O)OCC(=O)Nc1cc(C(F)(F)F)ccc1N1CCOCC1	-28%	-4	7%	-5	-39%
CC(=O)N[C@H]1CSSC[C@@H](C(=O)N2CCC[C@H]2C(=O)N2CCC[C@H]2C(=O)N[C@@H](CCCCN)C(=O)N[C@@H](CC(=O)O)C(N)=O)NC(=O)CNC(=O)[C@H](Cc2c[nH]c3ccccc23)NC(=O)[C@H](CCCNC(=N)N)NC(=O)[C@@H](Cc2ccc3ccccc3c2)NC(=O)[C@H](Cc2cnc[nH]2)NC(=O)[C@H](CCC(=O)O)NC1=O	nt	-12	nt	-6	nt
Cc1ccccc1-n1c(SCC(=O)c2cc(C)n(C)c2C)nnc1-c1cccnc1	?	-8	nt	5	16%
CCCCCOc1ccc(C(=O)OC(C)C(=O)NCc2ccco2)cc1 (centres undefined)	13µM*	27	?	15	-19%
CN1CCN(c2nc(-c3ccccn3)nc3ccccc23)CC1	5.9µM*	18	nt	5	4%
CCC(=O)Nc1c(S(=O)(=O)c2ccc(C)cc2)c2nc3ccccc3nc2n1C(C)c1ccccc1 (centres undefined)	?	-14	?	-8	-31%
O=C(CCCc1ccccc1)NC12CC3CC(CC(C3)C1)C2	-15%	nt	38%	46*	-48%
Cc1ccc2nc(Cc3ccc(N)cc3)oc2c1	5%	62*	0%	28*	7%
O=C(N/N=C/C1CC=CCC1)c1cc2ccccc2cc1O (centres undefined)	?	39	-23%	13*	?
COCC1CCCN(C(=O)c2ccc3oc(CCCc4ccccc4)nc3c2)C1 (centres undefined)	?	12	?	2	9%
O=C(NC1CC1)C1=C[C@@H](C2CCCCC2)C[C@@H](OCCCCO)O1	22%	-6	-19%	0	0%
COc1ccc([N+](=O)[O-])cc1N(CC(=O)NC(C(C)C)C(C)C)S(C)(=O)=O	?	-6	-10%	-2	0%
Cc1ccc(CNC(=O)c2ccc(CNS(=O)(=O)c3ccc4c(c3)C(C)(C)C(=O)N4C)cc2)o1	-6%	-3	?	1	11%
O=C(O)c1ccccc1N/N=C/C1=C(N2CCOCC2)C(=C\c2ccccc2)/CC1	?	59*	10µM*	15	4%
CCN(CC)c1ccc(/C=N/N(c2ccccc2)c2ccccc2)c(O)c1	7.4µM*	-5	?	-1	17%
SMILES	Pf growth 96h	Shiga inhibitor	Pf growth 48h	Cycloheximide cs	NS1 inh
CC(=O)Oc1c(C)c(C)c2c(c1C)CCC(C)(CCCC(C)CCCC(C)CCCC(C)C)O2 (centres undefined)	110%	-3	0%	-6	nt
Cc1ccc(S(=O)(=O)N(CC(=O)Nc2ccccc2)C(=O)N2CCN(C)CC2)cc1	42%	nt	5%	nt	nt
O=C(Nc1nnc(SCc2ccc(F)cc2)s1)C1CC(=O)N(Cc2ccccc2)C1 (centres undefined)	7.4µM*	-12	-14%	-3	22%
COc1ccc(CNc2oc(COc3ccccc3Cl)nc2C#N)cc1	1.5µM*	16	nt	0	-2%
CC(=O)CCc1c(C)nc2ccc(C)cc2c1Cl	?	36	5%	16	nt
O=C(N/N=C/c1cccc([N+](=O)[O-])c1)c1ccc(Br)cc1	14%	9	11%	-4	4%
Cc1ncsc1C(=O)N1N=C2/C(=C/c3ccccc3)CCCC2C1c1ccccc1 (centres undefined)	?	-13	?	2	10%
NC(=O)CSc1ccc(F)cc1	40%	-8	126%	-5	nt
Cc1ccc(CN2C3CCCC2CC(NC(=O)c2ccc(F)cc2)C3)cc1 (centres undefined)	25%	-11	10µM*	2	-10%
O=C(c1cnc2nc3ccccc3n2c1)c1cc(F)ccc1O	?	11	23%	14*	1%
O=C(N/N=C/c1ccc(Br)s1)c1ccc([N+](=O)[O-])cc1	-11%	-11	2.1µM*	11	nt
O=c1c(-c2ccnn2-c2ccc(F)cc2)cnc2n1CCS2	nt	-28	15%	-1	1%
Cc1coc(=N)n1CC(=O)c1ccc(Cl)cc1	18%	-10	20%	-3	5%
CCOC(=O)C1=C(CN2CCN(C(=O)c3ccco3)CC2)NC(=O)NC1c1ccc(OC(C)C)cc1 (centres undefined)	?	-3	12µM*	10	-1%
CN(C)/C=C(\C#N)C(=O)Nc1ccc(F)cc1	156%	50*	84%	16*	9%
CN(C)c1ccc(/C=N/NC(=O)c2ccc(-n3cnnn3)cc2)cc1	28%	nt	13%	nt	nt
CCOc1ccccc1-n1c(SCC(N)=O)nnc1-c1cccnc1	12µM*	-4	-6%	1	1%
COc1ccc(NC(=O)CCC(=O)N/N=C/c2ccc([N+](=O)[O-])s2)cc1	?	-2	7.4µM*	-3	-49%
O=C(CCl)Nc1cccc(S(=O)(=O)NC2=NCCC2)c1	4.7µM*	-7	3.3µM*	10	-42%
COc1ccc(-c2cc(C(=O)N/N=C(\C)c3cccnc3)c3cc(C)ccc3n2)cc1OC	?	-6	?	-3	13%
O=c1cccc2n1CC1CC2CN(Cc2c(F)cccc2Cl)C1 (centres undefined)	9.3µM*	14	-14%	-2	3%
CCCCC(=O)NNC(=S)NC(=O)c1ccc([N+](=O)[O-])cc1	?	-17	-22%	-1	nt
CCOc1ccccc1-n1c(SCC(=O)NC2CCCC2)nnc1-c1ccoc1C	?	1	?	-2	-5%
Cc1ccsc1C(=O)C1CCCN(Cc2cccn2-c2ccc(Cl)cn2)C1 (centres undefined)	?	-10	3.7µM*	-2	-44%
O=C1c2ccccc2NC(c2cccc(Cl)c2)N1N=C1CCCCCC1 (centres undefined)	?	52	?	37*	-5%
Cc1ccc(-c2nc3ncccc3o2)cc1N	?	62*	101%	49*	-5%
CCCCn1c(N)c(N(CCC(C)C)C(=O)c2ccc3c(c2)OCCO3)c(=O)[nH]c1=O	6%	nt	?	nt	nt

High-throughput results deposited in PubChem by National Center for Advancing Translational Sciences (NCATS).
